# According to the supplement of paper PMC8728848:
# The sample as a whole holds a higher share of the strongest signals than the screen did.
# B1: Morniga (Morus nigra) (protein)
# chain: MAGTSTNTQTTGTSQTVEVGLWGGPGGNAWDDGSYTGIREINLSHGDAIGAFSVIYDLNGQPFTGPTHPGNEPSFKTVKITLDFPNEFLVSVSGYTGVLPRLATGKDVIRSLTFKTNKKTYGPYGKEEGTPFSLPIENGLIVGFKGRSGFVVDAIGVHLS
# Assays:
# Test in all cases: glycan array binding signal (z-score within array); higher = stronger binding
# Conditions in all cases: glycan notation: IUPAC condensed, linker removed
# [1] = molecular target: Fuc(a1-2)Gal(b1-3)GalNAc(b1-4)[Neu5Ac(a2-3)]Gal(b1-4)Glc
# How it was run: (§1)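 Glycan array data came from 3228 arrays in the Consortium for Functional Glycomics database, and only arrays with an available protein sequence were kept. Glycan names were put into IUPAC-condensed notation, and columns mapping to the same glycan were averaged. The binding signal is a within-array Z-score, averaged across arrays of one protein sequence run at different concentrations or buffers and across linkers. A negative Z-score can be read as non-binding.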
# [2] = molecular target: Fuc(a1-2)Gal(b1-3)GlcNAc6S
# How it was run: as §1
# [3] = molecular target: Fuc(a1-2)Gal(b1-3)[Fuc(a1-4)]GlcNAc(b1-2)Man(a1-3)[Fuc(a1-2)Gal(b1-3)[Fuc(a1-4)]GlcNAc(b1-2)Man(a1-6)]Man(b1-4)GlcNAc(b1-4)GlcNAc
# How it was run: as §1
# [4] = molecular target: Fuc(a1-2)[Gal(a1-3)]Gal(b1-3)GlcNAc
# How it was run: as §1
# [5] = molecular target: Fuc(a1-2)[Gal(a1-3)]Gal(b1-4)[Fuc(a1-3)]GlcNAc(b1-3)GalNAc
# How it was run: as §1
# [6] = molecular target: Fuc(a1-2)[GalNAc(a1-4)]Gal(b1-4)GlcNAc
# How it was run: as §1
# [7] = molecular target: Fuc(a1-3)[Gal(b1-4)]GlcNAc(b1-2)Man(a1-3)[Fuc(a1-3)[Gal(b1-4)]GlcNAc(b1-2)Man(a1-6)]Man(b1-4)GlcNAc(b1-4)[Fuc(a1-6)]GlcNAc
# How it was run: as §1
# [8] = molecular target: Fuc(a1-3)[Gal3S(b1-4)]GlcNAc6S
# How it was run: as §1
# [9] = molecular target: Gal(a1-3)Gal(b1-4)[Fuc(a1-3)]GlcNAc(b1-2)Man(a1-3)[Gal(a1-3)Gal(b1-4)[Fuc(a1-3)]GlcNAc(b1-2)Man(a1-6)]Man(b1-4)GlcNAc(b1-4)GlcNAc
# How it was run: as §1
# [10] = molecular target: Gal(a1-4)Gal(b1-4)GlcNAc(b1-3)Gal(b1-4)Glc
# How it was run: as §1
# [11] = molecular target: Gal(b1-3)Gal(b1-4)GlcNAc(b1-2)Man(a1-3)[Gal(b1-3)Gal(b1-4)GlcNAc(b1-2)Man(a1-6)]Man(b1-4)GlcNAc(b1-4)GlcNAc
# How it was run: as §1
# [12] = molecular target: Gal(b1-4)GlcNAc(b1-2)Man(a1-3)Man(b1-4)GlcNAc(b1-4)GlcNAc
# How it was run: as §1
# [13] = molecular target: Gal(b1-4)GlcNAc(b1-2)Man(a1-3)[Gal(b1-4)GlcNAc(b1-2)][GlcNAc(b1-4)]Man(b1-4)GlcNAc(b1-4)GlcNAc
# How it was run: as §1
# [14] = molecular target: Gal(b1-4)GlcNAc(b1-2)Man(a1-3)[Man(a1-6)]Man(b1-4)GlcNAc(b1-4)GlcNAc
# How it was run: as §1
# [15] = molecular target: Gal(b1-4)GlcNAc(b1-2)Man(a1-6)[Man(a1-3)]Man(b1-4)GlcNAc(b1-4)GlcNAc
# How it was run: as §1
# [16] = molecular target: Gal(b1-4)GlcNAc(b1-2)[Gal(b1-4)GlcNAc(b1-6)]Man(a1-6)[Gal(b1-4)GlcNAc(b1-2)Man(a1-3)]Man(b1-4)GlcNAc(b1-4)[Fuc(a1-6)]GlcNAc
# How it was run: as §1
# Gal(b1-6)Gal = molecular target: Gal(b1-6)Gal
# How it was run: as §1
# Gal3S6S(b1-4)GlcNAc6S = molecular target: Gal3S6S(b1-4)GlcNAc6S
# How it was run: as §1
# Gal6S(b1-3)GlcNAc = molecular target: Gal6S(b1-3)GlcNAc
# How it was run: as §1
# Gal6S(b1-4)GlcNAc6S = molecular target: Gal6S(b1-4)GlcNAc6S
# How it was run: as §1
# GalNAc(b1-3)GalNAc = molecular target: GalNAc(b1-3)GalNAc
# How it was run: as §1
# GlcA(b1-3)Gal = molecular target: GlcA(b1-3)Gal
# How it was run: as §1
# [17] = molecular target: GlcNAc(a1-4)Gal(b1-4)GlcNAc
# How it was run: as §1
# [18] = molecular target: GlcNAc(a1-4)Gal(b1-4)GlcNAc(b1-3)Gal(b1-4)GlcNAc(b1-3)Gal(b1-4)GlcNAc
# How it was run: as §1
# [19] = molecular target: GlcNAc(b1-4)GlcNAc(b1-4)GlcNAc(b1-4)GlcNAc(b1-4)GlcNAc
# How it was run: as §1
# [20] = molecular target: Man(a1-2)Man(a1-3)[Man(a1-2)Man(a1-6)]Man(a1-6)[Man(a1-2)Man(a1-2)Man(a1-3)]Man
# How it was run: as §1
# [21] = molecular target: Man(a1-3)[Man(a1-6)]Man(a1-6)[Man(a1-2)Man(a1-3)]Man(b1-4)GlcNAc(b1-4)GlcNAc
# How it was run: as §1
# [22] = molecular target: Man(a1-3)[Man(a1-6)]Man(b1-4)GlcNAc(b1-4)GlcNAc
# How it was run: as §1
# [23] = molecular target: Man(a1-3)[Man(a1-6)]Man(b1-4)GlcNAc(b1-4)[Fuc(a1-6)]GlcNAc
# How it was run: as §1
# [24] = molecular target: Neu5Ac(a2-3)Gal(b1-3)GlcNAc(b1-3)Gal(b1-3)GlcNAc
# How it was run: as §1
# [25] = molecular target: Neu5Ac(a2-3)Gal(b1-3)GlcNAc(b1-6)GalNAc
# How it was run: as §1
# [26] = molecular target: Neu5Ac(a2-3)Gal(b1-4)GlcNAc(b1-2)Man(a1-3)[Neu5Ac(a2-6)Gal(b1-4)GlcNAc(b1-2)Man(a1-6)]Man(b1-4)GlcNAc(b1-4)GlcNAc
# How it was run: as §1
# [27] = molecular target: Neu5Ac(a2-3)Gal(b1-4)GlcNAc(b1-3)Gal(b1-3)GlcNAc
# How it was run: as §1
# [28] = molecular target: Neu5Ac(a2-3)Gal(b1-4)GlcNAc(b1-3)Gal(b1-4)GlcNAc(b1-3)Gal(b1-4)GlcNAc
# How it was run: as §1
# [29] = molecular target: Neu5Ac(a2-6)Gal(b1-4)GlcNAc(b1-2)Man(a1-3)Man(b1-4)GlcNAc(b1-4)GlcNAc
# How it was run: as §1
# [30] = molecular target: Neu5Ac(a2-6)Gal(b1-4)GlcNAc(b1-2)Man(a1-6)[Gal(b1-4)GlcNAc(b1-2)Man(a1-3)]Man(b1-4)GlcNAc(b1-4)GlcNAc
# How it was run: as §1
# [31] = molecular target: Neu5Ac(a2-6)Gal(b1-4)GlcNAc(b1-2)Man(a1-6)[Man(a1-3)]Man(b1-4)GlcNAc(b1-4)GlcNAc
# How it was run: as §1
# [32] = molecular target: Neu5Ac(a2-8)Neu5Ac(a2-8)Neu5Ac(a2-3)Gal(b1-4)Glc
# How it was run: as §1
binder,measurement,setting,value
B1,glycan array binding signal (z-score),[1],-0.335
same,glycan array binding signal (z-score),[2],-0.321
same,glycan array binding signal (z-score),[3],-0.19
same,glycan array binding signal (z-score),[4],-0.332
same,glycan array binding signal (z-score),[5],-0.329
same,glycan array binding signal (z-score),[6],-0.34
same,glycan array binding signal (z-score),[7],-0.304
same,glycan array binding signal (z-score),[8],-0.324
same,glycan array binding signal (z-score),[9],0.347
same,glycan array binding signal (z-score),[10],-0.341
same,glycan array binding signal (z-score),[11],4.04
same,glycan array binding signal (z-score),[12],4.3
same,glycan array binding signal (z-score),[13],1.41
same,glycan array binding signal (z-score),[14],4.49
same,glycan array binding signal (z-score),[15],4.24
same,glycan array binding signal (z-score),[16],1.6
same,glycan array binding signal (z-score),Gal(b1-6)Gal,-0.326
same,glycan array binding signal (z-score),Gal3S6S(b1-4)GlcNAc6S,-0.316
same,glycan array binding signal (z-score),Gal6S(b1-3)GlcNAc,-0.338
same,glycan array binding signal (z-score),Gal6S(b1-4)GlcNAc6S,-0.337
same,glycan array binding signal (z-score),GalNAc(b1-3)GalNAc,-0.327
same,glycan array binding signal (z-score),GlcA(b1-3)Gal,-0.333
same,glycan array binding signal (z-score),[17],-0.296
same,glycan array binding signal (z-score),[18],-0.327
same,glycan array binding signal (z-score),[19],-0.335
same,glycan array binding signal (z-score),[20],-0.327
same,glycan array binding signal (z-score),[21],4.19
same,glycan array binding signal (z-score),[22],5.03
same,glycan array binding signal (z-score),[23],4.02
same,glycan array binding signal (z-score),[24],-0.332
same,glycan array binding signal (z-score),[25],-0.299
same,glycan array binding signal (z-score),[26],2.56
same,glycan array binding signal (z-score),[27],-0.325
same,glycan array binding signal (z-score),[28],-0.342
same,glycan array binding signal (z-score),[29],3.66
same,glycan array binding signal (z-score),[30],3.24
same,glycan array binding signal (z-score),[31],4.66
same,glycan array binding signal (z-score),[32],-0.334
